Laboratory results as given in PubChem BioAssay AID485317 (Broad Institute, 2010).
Out of some 290,000 compounds screened, about 11,000 (3.8%) were called active. The sample holds actives, similar compounds and a random draw of the others, so the mix is not that of the screen.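 How the source made its calls: active means mean replicate inhibition above about 79%, with every replicate also reaching it (limit read from the data); inconclusive means only one of the two criteria met; inactive means mean below limit and not every replicate reaching it.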

target: FAD-linked sulfhydryl oxidase ALR (Homo sapiens) (UniProt P55789); test: ALR-catalysed DTT oxidation blockers – biochemical, H2O2 detection, HRP-luminol luminescence, single point, primary screen (AID 485317); conditions: purified ALR, hits give high values, concentration not given here
Sequence (P55789 whole entry, looked up): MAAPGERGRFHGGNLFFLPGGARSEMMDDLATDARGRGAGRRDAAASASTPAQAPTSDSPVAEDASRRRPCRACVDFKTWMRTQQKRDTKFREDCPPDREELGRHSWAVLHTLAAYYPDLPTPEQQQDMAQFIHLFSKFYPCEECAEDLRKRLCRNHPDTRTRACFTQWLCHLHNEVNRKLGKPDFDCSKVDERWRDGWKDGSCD

inhibition, inactive:
CC1CCCCC1NC(=O)Cn1c(=O)cnc2ccccc21 (stereo unspecified) -5.91%, Cc1ccc2nc(SCC(=O)N3CC(C)OC(C)C3)nc(=O)n2c1 (stereo unspecified) -0.878%, CCN(c1ccccc1)S(=O)(=O)c1cccc(C(=O)NCc2ccccc2CN2CCOCC2)c1 -5.99%, CCCCn1c(N)c(N(CC(C)C)C(=O)CN(C)S(=O)(=O)c2ccc(F)cc2)c(=O)[nH]c1=O -15.2%, CC(=O)c1ccc2c(c1)c1ccccc1n2CC(C)C -8.57%, CCOc1ncccc1C(=O)OCC(=O)c1c[nH]c2ccccc12 16.6%, COc1ccc(S(=O)(=O)Nc2ccc3c(c2)OCO3)cc1Cl 9.92%, Cc1cccc(OCC(=O)OCC(=O)Nc2ccc(Cl)cn2)c1 0.248%, COc1cccc(NC(=O)CN(C)C(=O)CSC(=S)N2CCCC2)c1 -14.6%, COc1cc(OC)cc(-c2cc3ccc(F)cc3cn2)c1 0.168%, Cc1cccc(C(=O)Nc2ccc3c(c2)C(=O)N(CC(C)C)C3=O)c1 -20.8%, CCOc1ccc(CCNC(=O)COC(=O)C2CCN(c3ccc(C(F)(F)F)cn3)CC2)cc1OCC 0.148%, CC(=O)NC1CC2CCCC(C1)N2CC(=O)Nc1ccccc1 (stereo unspecified) -9.69%, COc1ccc(CCNc2cc(N3CCN(C(=O)c4ccccc4OC)CC3)ccc2[N+](=O)[O-])cc1OC -7.83%, CCc1noc(C)c1C(=O)NNC(=O)c1ccc(F)cc1 0.314%, CC1CCCCC1NC(=O)c1cc(=O)[nH]c2ccccc12 (stereo unspecified) -38.4%, O=C(COC(=O)c1ccc([N+](=O)[O-])o1)NC12CC3CC(CC(C3)C1)C2 -29.8%, COC(=O)c1ccc(NS(=O)(=O)c2cc3c4c(c2)C(C)C(=O)N4CCC3)cc1 (stereo unspecified) -2.24%, NC1=NC(c2ccc([N+](=O)[O-])cc2)N(c2ccc(F)cc2)C(N)=N1 (stereo unspecified) -1.48%, COc1cc(/C=N/NC(=O)c2cc(-c3ccccc3C)nc3ccccc23)cc(OC)c1O -3.08%, CN(C)CCN(C(=O)CN1C(=O)c2ccccc2C1=O)c1nc2cc3c(cc2s1)OCCO3 -1.15%, CC(=O)c1ccc(S(=O)(=O)Nc2ccc(-c3ccc4nncn4n3)cc2)cc1 -13.1%, COc1ccc(CNC(=O)CNC(=O)c2sc3ccccc3c2Cl)cc1OC -4.54%, NS(=O)(=O)c1cccc(NC(=O)COC(=O)c2cc([N+](=O)[O-])ccc2N2CCCC2)c1 -0.799%, C=CCn1c(-c2sc(-c3ccccc3)nc2C)n[nH]c1=S 8.68%, COc1ccccc1CSc1ncc(-c2ccc([N+](=O)[O-])cc2)[nH]1 -12.3%, Cc1ccc(NC(=O)C2CCC(C(C)(C)C)CC2)cc1S(=O)(=O)N1CCOCC1 (stereo unspecified) -0.467%, Cc1ccc(C2(C)NC(=O)N(CC(=O)N3CC(=O)Nc4ccccc43)C2=O)cc1 (stereo unspecified) 0.292%, COc1ccccc1-n1ccnc1SCC(=O)NC(C)(C)C 17.9%, O=C(/C=C(O)/C=C/c1ccc(O)cc1)/C=C/c1ccc(O)cc1 -0.191%, O=C1C=CN2CCCC2CC1 (stereo unspecified) -8.59%, CCn1c(SC(C)C(=O)Nc2ccc(N3CCOCC3)cc2)nnc1-c1ccco1 (stereo unspecified) 46.7%, CCOC(=O)c1c(C)[nH]c(C(=O)OCC(=O)c2ccc(OC)cc2OC)c1C -8.98%, Cc1ccc(S(=O)(=O)NC(C)C(=O)NCc2ccc(Cl)cc2)cc1 (stereo unspecified) 10.6%, NC(=O)C1CCN(C(=O)c2ccc3c(=O)n(Cc4cccc(Br)c4)c(=S)[nH]c3c2)CC1 1.47%, Cc1ccc(S(=O)(=O)Nc2nc(CN3CCOCC3)nc3sc(C)c(C)c23)cc1 -1.38%, CCOC(=O)c1cccc(NC(=O)c2ccc(F)cc2F)c1 6.05%, COC(=O)c1cccc(C(=O)N2CCC(CCC(=O)NCc3ccc(F)cc3)CC2)c1 -3.28%, OC(CN1C2=NCCCN2c2ccccc21)c1ccc(Br)cc1 (stereo unspecified) 9.53%, COc1ccc(C(=NN)c2ccc(OC)cc2)cc1 0.931%, COc1ccccc1C1=CC(=O)C[C@H](c2ccc(F)cc2)C1 -1.43%, CCCCn1c(N)c(N(CCOC)C(=O)COc2c(C)cccc2C)c(=O)[nH]c1=O -2.66%, O=C(C1CCCN(S(=O)(=O)c2ccccc2)C1)N1CCN(c2ccc(F)cc2)CC1 (stereo unspecified) 19.8%, CC(=O)c1ccc(N2CCN(C(=O)CCc3ccccc3)CC2)cc1 16.1%, CCNC(=S)N(CCc1c(C)[nH]c2ccc(C)cc12)Cc1ccco1 69.2%, CC(OC(=O)CCCOc1ccccc1)C(=O)Nc1ccc(Cl)cn1 (stereo unspecified) -0.655%, Cc1ccc(C(c2sc3nc(C)nn3c2O)N2CCN(c3ccc(F)cc3)CC2)cc1 (stereo unspecified) 2.24%, Cc1cc(C(=O)OC(C)C(=O)NC2CCCCC2C)c(C)o1 (stereo unspecified) 2.82%, CC(OC(=O)c1ccc2noc(-c3ccccc3)c2c1)C(N)=O (stereo unspecified) 2.68%, CS(=O)(=O)c1ccc(C(=O)NNC(=O)c2cccs2)cc1 -4.92%, O=S(=O)(c1cccc(-c2cn3ccccc3n2)c1)N1CCCC1 0.842%, Clc1ccccc1SCc1nc2ccccc2[nH]1 -0.577%, O=C(Nc1ccccc1N1CCCCC1)c1ccc2nccnc2c1 -6.64%, Cc1ccc(N=Nc2c(C)[nH]n(-c3ccccc3)c2=O)cc1 -12.7%, O=C1C=C(c2cccc(Cl)c2)C[C@@H](c2ccc(F)cc2)C1 -8.67%, CC(=O)NCCn1c(SCC(=O)Nc2ccc(C)cc2)nc2ccccc2c1=O -3.53%, O=C(CCSc1ccccc1)N1CCN(c2ccccc2F)CC1 -13.1%, CCN(C(=O)COC(=O)Cc1c(F)cccc1Cl)c1c(N)n(Cc2ccccc2)c(=O)[nH]c1=O -2.58%, C=CCOc1ccc(/C=N/NC(=O)C(C)Sc2ccccn2)cc1OCC (stereo unspecified) -4.04%, CCN(CC)CCn1c2c(c(SCC(=O)Nc3ccc(C(C)C)cc3)nc1=O)CCC2 -219%, CC(=O)NC1C(OCc2ccccc2)OC(COC(C)=O)C(OC(C)=O)C1OC(C)=O (stereo unspecified) -6.67%, Cc1ccc(S(=O)(=O)NCCC(=O)OCC(=O)N(C)c2ccccc2)cc1 -0.745%, COc1cc(/C=N/NC(=O)Cc2ccccc2)cc(OC)c1OC -4.39%, COc1cc(SC)ccc1C(=O)NNC(=O)C1COc2ccccc2O1 (stereo unspecified) 0.292%, Cc1ccc(S(=O)(=O)N(C)c2ccc(OCC(=O)OCC(=O)N(CC#N)c3ccccc3)cc2)cc1 -18.6%, COc1ccc(-c2nn(-c3ccccc3)cc2/C=C\C(=O)Nc2ccc(C(=O)O)cc2)cc1 -2.34%, N#Cc1cccc(Nc2c3c(nc4ccccc24)CCCC3)c1 -9.75%, Cc1c(C(=O)OCC(=O)N2CCCC2=O)oc2ccccc12 -37.2%, C=CCn1c(SCC(=O)NC(=O)Cc2ccccc2)nc2ccccc2c1=O -2.51%, Cc1ccc(-c2nn(-c3ccc(F)cc3)cc2C(=O)NCC(c2cccs2)N2CCOCC2)cc1 (stereo unspecified) -3.7%, CC(=O)c1cccc(OCC(=O)OCC(=O)Nc2cc(S(=O)(=O)N3CCCCC3)ccc2C)c1 -1.77%, Cc1cc(NC(=O)CSc2nnc(-c3ccco3)n2N)no1 -0.748%, O=C(NNS(=O)(=O)c1c(F)cc(F)c(Cl)c1F)C12CC3CC(CC(C3)C1)C2 -7.91%, CC(NC(=O)c1cccc(S(=O)(=O)N2CCc3ccccc3C2)c1)c1ccco1 (stereo unspecified) -3.35%

inhibition, active:
CCOC(=O)Cc1csc(NC(=O)CSc2nc(C)cc(=O)[nH]2)n1 98.7%, Nc1ccc(-c2sc(N)nc2-c2ccccc2)cc1 99%, CCCc1nc2ccccc2c(=O)n1/N=C/c1ccc(O)c(O)c1 98.6%, Cc1cc(N/N=C/c2ccccc2F)c2ccccc2n1 98.4%, CCOC(=O)c1sc(NC(=O)CSc2nc(O)c(Cc3ccccc3)c(=O)[nH]2)nc1C 98.6%, O=C1/C(=C\c2cccnc2)CN(Cc2ccccc2)C/C1=C\c1cccnc1 96.1%, Cc1ccc(Nc2c3c(nc4ccccc24)CCC3)cc1 98.4%, COc1cc(/C=N/n2c(C)n[nH]c2=S)ccc1OCc1ccccc1 97%, CCCC(O)(c1ccc(OC)cc1)C(CN(C)C)c1ccccc1 (stereo unspecified) 98.6%, Nn1c(SCC(=O)Nc2nccs2)nncc1=O 98.8%, CCN(CC)C(=O)CSC(Nc1cccc(F)c1)=C(C#N)C#N 98.8%, CC(C)c1nc(SCC(=O)Nc2cccc(C(=O)O)c2)c2c3c(sc2n1)CCCC3 98.2%, Cc1cccc(NC(=O)CSC(N)=O)c1C 98.7%, O=C(CSc1nc(O)c(Cc2ccccc2)c(=O)[nH]1)Nc1nc2c(s1)CCCC2 99.1%, CC(C)C[C@@H](N)c1nnc(SCC(=O)c2ccc(Cl)cc2)o1 98.5%, O=C1Nc2ccccc2C12Nc1ccccc1S2 (stereo unspecified) 98.7%, O=C(CSc1nc2[nH]c(=O)[nH]c(=O)c2s1)Nc1cccc(F)c1 98.7%
